# FadD28 binding: inhibitors of FadD28 bisubstrate probe binding, primary screen, biochemical, fluorescence polarization, single point; Mycobacterium tuberculosis FadD28 fatty-acid-AMP ligase; inhibition, % at 12.5 µM; 360,000 compounds, 0.22% hits; in the data active = inhibition above about 8.5%, passing the limit was not always enough; inconclusive = no clear call, values can overlap the other calls
# BioA inh: M. tuberculosis BioA enzyme inhibitors, primary screen, biochemical, plate reader, single point, HTS; purified M. tuberculosis BioA enzyme; inhibition, % at 9.99 µM; 360,000 compounds, 0.096% hits; AID 602481, 2012; in the data active = inhibition above about 40%; inconclusive = no clear call, values can overlap the other calls
# TcdB inh: TcdB glycohydrolase inhibitors, primary screen, biochemical, single point, plate reader; Toxin B (Clostridioides difficile), P18177; TcdB glycohydrolase enzymatic assay; inhibition, % at 9.99 µM; 350,000 compounds, 0.24% hits; in the data active = inhibition above about 10%
# PfHsp40 yeast: rescue of yeast from PfHsp40 toxicity, primary screen, S. cerevisiae, ATP luminescence; growth rescue, % at 12.5 µM; 340,000 compounds, 0.68% hits; S. cerevisiae expressing PfHsp40, growth rescue; in the data active = growth rescue above about 28%, passing the limit was not always enough; inconclusive = no clear call, values can overlap the other calls;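 note: yeast W303a lacking pdr1 and pdr3 grown in galactose medium; growth measured after three days at 30 °C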
# PrP UTR inh: inhibition of PrP 5' UTR reporter expression; cell-based PrP 5' UTR mRNA reporter, plate reader; inhibition, % (test concentration not listed); 340,000 compounds, 0.35% hits; AID 488862, 2010; in the data active = inhibition above about 52%; note: 0 = median of the neutral control wells
# Numbers without * were called inactive; u = inconclusive; x = not tested or not shown. The list is not random: actives were taken first. Their share in the collection is about 1.1%.
SMILES,FadD28 binding,BioA inh,TcdB inh,PfHsp40 yeast,PrP UTR inh
COC(=O)C1=CO[C@@H](OC2OC(CO)C(O)C(O)C2O)[C@@H]2[C@@H](C)[C@@H](O)C[C@H]12 (some centres undefined),0,0,0,0,-3
CCCCCC[N+](C)(C)CCSSCC[N+](C)(C)CCCCCC,0,-2,0,0,-17
O=C(O)CN1CCNCCN(CC(=O)O)CCNCC1,0,x,0,107*,-15
CC(=O)Nc1ccc(N2CCCC(C)C2)c([N+](=O)[O-])c1 (centres undefined),2,x,2,0,-3
C[C@@H]1CN([C@@H](C)CO)C(=O)c2cccc(NC(=O)Nc3ccc(C(F)(F)F)cc3)c2O[C@H]1CN(C)C(=O)Nc1ccc(F)cc1,x,0,1,x,x
Cc1ccc(C(=O)C(SC(C)(C)C)n2cncn2)cc1 (centres undefined),-1,0,0,467*,-14
Brc1ccc(OCc2ccccc2)c(CNCc2ccncc2)c1,-1,2,x,122*,-22
Cc1ccc(S(=O)(=O)N2CCN(C(=O)CCn3cncn3)CC2)cc1,0,-1,1,-1,-20
CC(C)C12NC(=O)NC(=O)N1CCS2 (centres undefined),-2,x,10*,-2,-14
C/C(=N\O)c1ccc2c3ccccc3n(C)c2c1,-4,1,x,0,-37
Cc1ccc(-n2nc(C)cc2Nc2ncc(Cl)cc2Cl)cc1,-3,1,x,93*,5
O=C(NC1CCCC1)c1sc(=S)n2c1[nH]c(=O)c1ccccc12,29*,-2,x,-2,-8
O=C(N/N=C/c1cn(-c2ccccc2)nc1-c1cccs1)c1ccccc1F,-8,0,x,201*,-32
O=C(O)COc1ccc(Br)cc1C(c1c(C(=O)O)[nH]c2ccccc12)c1c(C(=O)O)[nH]c2ccccc12,28*,2,x,4,-24
CC1=CCC[C@@H]2[C@@](C)(CC/C(C)=C/C(=O)O)[C@H](C)CC[C@@]12C,-6,3,0,58*,-9
CSc1ccc(/C=C(\C#N)C(=O)NC2CCCCC2C)cc1 (centres undefined),-4,x,1,0,-14
CCc1ccc(OCc2n[nH]c(=S)n2C(C)CCCC(C)C)cc1 (centres undefined),-6,x,0,57*,-55
COC(=O)c1cn(NC(=O)c2ccc([N+](=O)[O-])c(C)c2)c(=O)c2ccccc12,u,x,-1,1,-2
C/C(=N\Nc1ncc(Br)cn1)c1cccc([N+](=O)[O-])c1,-3,-2,-1,2,-26
COc1ccc(-c2ccc(CCC(=O)O)n2-c2ccccc2OC)cc1,-1,-2,-1,-1,-13
CCCCC(=O)NC(c1cccc([N+](=O)[O-])c1)c1ccc2cccnc2c1O (centres undefined),0,-1,1,105*,29
C[C@H](CO)N1C[C@H](C)[C@H](CN(C)C(=O)Nc2ccc(C(F)(F)F)cc2)Oc2ccc(NC(=O)Nc3ccccc3)cc2CC1=O,x,-3,x,x,x
O=C(c1ccncc1)N1CC(=O)N2[C@@H](CO)[C@H](c3ccc(/C=C/c4ccccc4)cc3)[C@@H]2C1,x,x,1,x,x
COCC(=O)Nc1ccc2c(c1)C(=O)N(C)C[C@H](OC)[C@@H](C)CN(Cc1ccccc1)[C@H](C)CO2,x,-1,-1,x,x
O=C(COc1ccccc1)Nc1ccc(S(=O)(=O)Nc2ncccn2)cc1,-4,x,17*,-1,-24
SMILES,FadD28 binding,BioA inh,TcdB inh,PfHsp40 yeast,PrP UTR inh
CCCC#Cc1cnc2c(c1)C(=O)N([C@H](C)CO)C[C@H](C)[C@H](CN(C)C(=O)C1CCOCC1)O2,x,4,-2,x,x
O=C1C(=C(c2ccccc2)c2ccccc2)Nc2ccccc21,0,5,x,78*,-13
C[C@@H]1CN([C@@H](C)CO)C(=O)Cc2cc(NC(=O)Cn3cnnn3)ccc2O[C@@H]1CN(C)S(=O)(=O)c1cccs1,x,0,3,x,x
CN(CC(=O)Nc1ccccc1)CC(=O)Nc1ccccc1Cl,-2,0,1,1,-31
O=S(=O)(NC1CC2CCC1C2)c1ccc2c(c1)OCCO2 (centres undefined),-1,1,x,0,-22
COc1ccc(C(O)(C(C)C)C(CN2CCOCC2)c2ccccc2)cc1 (centres undefined),-4,-1,21*,0,-9
O=C1CC(N2CCN(c3nc4ccccc4s3)CC2)C(=O)N1Cc1cccs1 (centres undefined),-1,-1,x,99*,-18
C/C=C/c1cnc2c(c1)C(=O)N([C@H](C)CO)C[C@@H](C)[C@H](CN(C)C(=O)c1cnccn1)O2,x,14,-1,x,x
S=c1[nH]nc(Cc2cccs2)n1-c1ccccc1,-2,0,1,-1,-12
Cc1cccc(NC(=S)NC2CCCCC2)n1,-3,1,1,0,-30
O=C1C(=C(O)c2ccccc2)C(=O)c2ccccc21,-2,-3,1,-1,-8
CC(=O)N1CCN(c2ccc(NC(=O)c3ccc4c(c3)OCO4)cc2)CC1,-2,0,x,106*,-7
S=C(NCCc1ccccc1)NC1CCCCCC1,-1,-1,x,88*,-109
Cn1cnc([N+](=O)[O-])c1S(=O)(=O)Oc1ccc(Cl)cc1,-1,-3,1,233*,-14
CC(C)NC(=O)N[C@H]1C=C[C@@H](CC(=O)N2CCCCC2)O[C@H]1CO,x,0,0,x,x
CC(C)C1Nc2ccc(C(=O)O)cc2C2C=CCC21 (centres undefined),9.3*,x,-2,-1,-68
Cc1cc2c(cc1C)CSC(c1ccc3ccccc3c1O)SC2,0,x,x,2,-24
CCN(CC)S(=O)(=O)c1cccc(C(=O)N/N=C/c2ccc(O)c(O)c2O)c1,3,x,x,202*,-5
O=C(C1CC(=O)N(C2CCCCC2)C1)N1CCc2ccccc21 (centres undefined),0,x,2,61*,-18
CCc1cc(-c2[nH]ncc2-c2ccc([N+](=O)[O-])cc2)c(O)cc1OC,-5,0,x,360*,-1
O=C(/C=C/c1ccc(O)c(O)c1)c1ccccc1O,0,2,-1,0,-14
O=C(/C=C/c1ccccc1Cl)c1ccccc(=O)c1O,1,x,x,64*,-18
O=C(Nc1ncccc1O)c1cccc(S(=O)(=O)N2CCc3ccccc32)c1,-5,-1,x,66*,-14
COc1ccc(C(=O)Nc2ccccc2C(=O)O)cc1Cl,-7,x,10*,1,-11
